Assay [1] is described as follows: E. coli DRC41 culture turbidity changes, primary screen, E. coli filamentation inducer project, strain DRC41, OD650, 48 h (AID 1152).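 Further: E. coli MC1000 strain DRC41 lacking acrAB efflux pump and sulA.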 To be noted: E. coli DRC41 (acrAB sulA), higher = more signal, called active from +8 up or from −8 down.
Assay [2] in a line: small-molecule binders of probe aLefty1, primary screen, biochemical, small-molecule microarray, 635/667 nm fluorescence (AID 1153).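 Further: score merges spot fluorescence with signal-to-noise ratio from the scanned slide images.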 The note with it: higher = more signal.
Assay [3] is described as follows: PSAC antagonists in infected red cells, primary screen, cell-based, P. falciparum Indochina, OD700, 1 h (AID 1154). To be noted: P. falciparum Indochina infected RBC osmotic lysis, higher = more signal, called active from +8 up or from −8 down.
Assay [4] is described as follows: PSAC antagonists in infected red cells, primary screen, cell-based, P. falciparum Indochina, OD700, 2 h (AID 1155).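 Further: lysis reports solute entry through the parasite surface anion channel PSAC; channel blockers reduce lysis of infected cells.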 The note with it: P. falciparum Indochina infected erythrocytes, osmotic lysis OD700; higher = more signal, called active from +8 up or from −8 down.
Assay [5] can be described thus: osmotic lysis modulators in infected erythrocytes, primary screen, PSAC antagonist project, cell-based, P. falciparum Indochina, OD700, 3 h (AID 1156). To be noted: higher = more signal, called active from +8 up or from −8 down.
Assay [6] in a line: PSAC antagonists in infected red cells, primary screen, cell-based, P. falciparum Indochina, OD700, 18 h (AID 1157). To be noted: P. falciparum Indochina infected erythrocytes, osmotic lysis OD700, 18 h; higher = more signal, called active from +8 up or from −8 down.
Assay [7] in a line: modulators of S6 phosphorylation in cells, primary screen, cell-based, A549, cytoblot, luminescence, serum-stimulated (AID 1158).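 Further: serum-stimulated A549 lung adenocarcinoma cells; signal is phosphorylated S6 detected by cytoblot immunostaining with HRP secondary.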 The note with it: A549 phospho-S6 cytoblot, 5 h, higher = more signal.
In assay [8] the target is NADPH oxidase 2 (Homo sapiens) (UniProt P04839). As to the kind of experiment: NOX2-dependent H2O2 signal modulators, primary screen, NOX inhibitor project, cell-based, HEK293-NOX2, PMA-stimulated, Amplex Red fluorescence (AID 1159). Further: test concentration not given here. The note with it: 45 min, higher = more signal, called active from +8 up or from −8 down.
Chain of NADPH oxidase 2 (Homo sapiens) (P04839 whole entry, looked up): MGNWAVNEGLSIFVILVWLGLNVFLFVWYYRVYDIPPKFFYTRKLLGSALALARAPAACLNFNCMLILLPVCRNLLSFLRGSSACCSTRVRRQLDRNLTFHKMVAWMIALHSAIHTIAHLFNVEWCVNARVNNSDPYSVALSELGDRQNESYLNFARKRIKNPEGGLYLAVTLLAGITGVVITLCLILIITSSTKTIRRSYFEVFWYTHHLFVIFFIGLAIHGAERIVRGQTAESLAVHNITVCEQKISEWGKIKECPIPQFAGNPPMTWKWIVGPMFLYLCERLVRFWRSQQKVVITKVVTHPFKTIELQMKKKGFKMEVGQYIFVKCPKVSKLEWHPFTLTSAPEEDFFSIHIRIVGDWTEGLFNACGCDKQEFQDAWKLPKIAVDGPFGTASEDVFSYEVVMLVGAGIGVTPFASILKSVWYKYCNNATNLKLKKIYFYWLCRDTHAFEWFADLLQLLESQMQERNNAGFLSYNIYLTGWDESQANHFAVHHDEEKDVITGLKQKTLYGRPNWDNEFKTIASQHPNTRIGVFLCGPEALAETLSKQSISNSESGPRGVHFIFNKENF
Assay [9] has as its target NADPH oxidase 4 (Homo sapiens) (UniProt Q9NPH5). As to the kind of experiment: NOX4-dependent H2O2 signal modulators, primary screen, NOX inhibitor project, cell-based, HEK293-NOX4, tetracycline-induced, Amplex Red fluorescence (AID 1160). To be noted: 45 min, higher = more signal, called active from +8 up or from −8 down.
For assay [10], the target named is NADPH oxidase 5 (Homo sapiens) (UniProt Q96PH1). As to the kind of experiment: NOX5-dependent H2O2 signal modulators, primary screen, NOX inhibitor project, cell-based, HEK293-NOX5, Amplex Red fluorescence (AID 1161). The note with it: HEK293-NOX5, ionomycin, 45 min, higher = more signal.
Chain of NADPH oxidase 5 (Homo sapiens) (Q96PH1 whole entry, looked up): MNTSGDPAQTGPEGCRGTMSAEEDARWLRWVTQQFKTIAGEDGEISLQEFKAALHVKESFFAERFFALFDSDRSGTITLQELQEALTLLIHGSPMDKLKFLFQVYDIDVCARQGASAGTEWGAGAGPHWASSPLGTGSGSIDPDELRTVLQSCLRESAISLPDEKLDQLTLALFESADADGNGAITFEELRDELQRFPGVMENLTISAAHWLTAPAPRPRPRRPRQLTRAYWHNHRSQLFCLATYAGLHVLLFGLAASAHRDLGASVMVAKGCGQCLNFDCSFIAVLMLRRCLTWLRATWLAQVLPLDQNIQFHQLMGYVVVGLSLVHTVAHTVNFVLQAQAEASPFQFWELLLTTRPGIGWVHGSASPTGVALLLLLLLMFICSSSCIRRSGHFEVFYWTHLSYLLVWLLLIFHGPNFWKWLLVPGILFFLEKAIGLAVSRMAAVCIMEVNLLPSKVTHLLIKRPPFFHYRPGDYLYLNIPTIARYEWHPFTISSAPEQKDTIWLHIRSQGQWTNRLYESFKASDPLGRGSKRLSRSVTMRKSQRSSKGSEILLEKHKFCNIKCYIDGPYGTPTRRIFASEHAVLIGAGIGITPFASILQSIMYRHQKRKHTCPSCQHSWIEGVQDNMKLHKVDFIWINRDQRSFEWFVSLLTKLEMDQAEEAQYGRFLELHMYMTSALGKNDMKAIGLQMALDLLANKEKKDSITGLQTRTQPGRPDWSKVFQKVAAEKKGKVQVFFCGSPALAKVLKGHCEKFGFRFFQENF
Assay [11] can be described thus: A549 cell viability effects, profiling panel, calcein-AM fluorescence, 48 h, basal (AID 1162). Further: test concentration not given here. To be noted: higher = more signal.
Assay [12] can be described thus: adipocyte viability effects, profiling panel, cell-based, 3T3-L1 adipocytes, calcein-AM fluorescence, 48 h, basal (AID 1163). Further: test concentration not given here. The note with it: 3T3-L1 adipocytes viability, higher = more signal.
Assay [13] in a line: HepG2 cell viability effects, profiling panel, calcein-AM fluorescence, 48 h, basal (AID 1164). Further: test concentration not given here. The note with it: higher = more signal.
Assay [14] is described as follows: MM1S cell viability effects, profiling panel, calcein-AM fluorescence, 48 h, basal (AID 1165).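 Further: viability of MM1S multiple myeloma cells under basal unstimulated conditions; test concentration not given here.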 To be noted: higher = more signal.
Assay [15] is described as follows: basal RPMI8226 viability, no added stimulus, profiling panel, cell-based, calcein-AM fluorescence, 48 h, PK04 Diversity Set (AID 1166).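 Further: cells grown under basal conditions without added stimulus; test concentration not given here.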 To be noted: RPMI8226 myeloma viability, higher = more signal.
A short description of assay [16]: basal HepG2 mitochondrial membrane potential changes, profiling panel, cell-based, JC-1 fluorescence, 24 h, 100 nL compound (AID 1167). Further: test concentration not given here. The note with it: higher = more signal.
Assay [17] in a line: basal 3T3-L1 adipocyte mitochondrial potential changes, profiling panel, cell-based, JC-1 fluorescence, 3T3-L1 adipocytes, 24 h, 100 nL compound (AID 1168). Further: test concentration not given here. The note with it: JC-1 mitochondrial fluorescence, higher = more signal, called active from +8 up or from −8 down.
The nature of assay [18]: basal RPMI8226 mitochondrial membrane potential changes, profiling panel, cell-based, JC-1 fluorescence, 24 h, 100 nL compound (AID 1169). Further: test concentration not given here. To be noted: RPMI8226 myeloma, JC-1 mitochondrial potential fluorescence, higher = more signal.
A short description of assay [19]: basal MM1S mitochondrial membrane potential changes, profiling panel, cell-based, JC-1 fluorescence, 24 h, 100 nL compound (AID 1170). Further: test concentration not given here. To be noted: higher = more signal.
Assay [20] in a line: A549 lung cancer cell viability effects, profiling panel, resazurin fluorescence, 24 h, PK04 Diversity Set (AID 1171). Further: test concentration not given here. The note with it: higher = more signal, called active from +8 up or from −8 down.

SMILES strings stand for the structures. Calls of active or inactive are those of the source.

Our source for the z-score and composite z-score values is PubChem BioAssay.

Chain of NADPH oxidase 4 (Homo sapiens) (Q9NPH5 whole entry, looked up): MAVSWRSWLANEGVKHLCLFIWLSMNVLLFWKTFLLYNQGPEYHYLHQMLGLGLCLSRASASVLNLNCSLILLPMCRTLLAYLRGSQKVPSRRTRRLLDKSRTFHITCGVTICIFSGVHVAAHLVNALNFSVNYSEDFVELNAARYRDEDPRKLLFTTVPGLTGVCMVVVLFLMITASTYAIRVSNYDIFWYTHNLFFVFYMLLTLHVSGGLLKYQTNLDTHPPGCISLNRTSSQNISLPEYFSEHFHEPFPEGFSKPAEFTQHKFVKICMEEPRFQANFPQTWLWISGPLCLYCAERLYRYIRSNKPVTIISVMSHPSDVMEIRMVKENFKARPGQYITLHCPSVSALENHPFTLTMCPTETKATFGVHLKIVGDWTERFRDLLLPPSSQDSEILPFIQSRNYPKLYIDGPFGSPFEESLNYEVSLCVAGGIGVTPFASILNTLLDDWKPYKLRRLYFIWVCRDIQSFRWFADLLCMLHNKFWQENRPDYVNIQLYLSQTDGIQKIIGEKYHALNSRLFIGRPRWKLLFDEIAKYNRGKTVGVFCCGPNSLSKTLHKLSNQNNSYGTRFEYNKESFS

Consider `C[N+](C)(C)CCCC[C@@H]1NC(=O)[C@@H]2C[C@H](C(=O)NCCCCCNC(=O)CS)[C@H](c3cccc(OCCO)c3)N2C1=O`, for which the z-score in assay [1] is 0.724 (inactive); in [3], 3.64 (inactive); in assay [4], 0.813 (inactive); in [5] it was -1.78 (inactive); in assay [6], 0.718 (inactive); in assay [7], 0.596. Also, the z-score in assay [8] was 1.54 (inactive); in assay [9], 0.433 (inactive); in [10] it was 0.711; in [11] it was 0.884; in assay [12], -0.0052; in assay [13] it was 0.289. Further, the z-score in assay [14] is -0.0724; in [15], -1.31; in [16] it was 1.8; in [17] it was -0.364 (inactive); in [18] it was 0.245; in assay [19], -0.243. In addition, the z-score in assay [20] is 0.764 (inactive). The molecule also yielded a composite z-score in assay [2] of -0.0061.

As for `O=C1O[C@@H](c2ccccc2)[C@@H](c2ccccc2)N2[C@@H](c3ccc(O)cc3)[C@]3(C(=O)Nc4ccc(C#CC5=CCCCC5)cc43)[C@@H](C(=O)Nc3nc4ccccc4s3)[C@H]12`, the z-score in assay [1] is 0.542 (inactive); in [3], 0.0488 (inactive); in assay [4], 1.36 (inactive); in assay [5], 2.66 (inactive); in assay [6], 1.6 (inactive); in assay [7], -0.227. Besides, the z-score in assay [8] is 1.35 (inactive); in assay [9] it was 0.617 (inactive); in assay [10], -0.146; in assay [11], 0.583; in assay [12], -0.0897; in assay [13], 1.46. In addition, the z-score in assay [14] was -0.575; in assay [15] it was -1.81; in assay [16], -2.6; in [17] it was 0.03 (inactive); in assay [18], -0.745; in assay [19], -1.02. Moreover, the z-score in assay [20] is -0.361 (inactive). In addition, the composite z-score in assay [2] worked out at 1.53.

For `C=CCC(OC(C)=O)[C@@H]1[C@@H](N(Cc2ccc(-c3ccccc3)cc2)C(=O)c2cccc3ccccc23)c2cc(OCCCO)ccc2N1C(=O)c1ccc2ccccc2n1` (stereo not given in full), the z-score in assay [1] is 0.214 (inactive); in [3], 1.01 (inactive); in assay [4] it was 0.569 (inactive); in [5], -0.745 (inactive); in assay [6], 0.357 (inactive); in [7], 0.332. The z-score in [8] was 0.772 (inactive); in assay [9], -0.294 (inactive); in [10], -3.7; in [11], 0.479; in [12], 0.522; in assay [13] it was 0.833. Besides, the z-score in assay [14] is -0.318; in [15], 0.116; in [16], 3.07; in [17] it was 0.0656 (inactive); in [18], -0.0127; in assay [19], 0.506. The z-score in assay [20] was 0.131 (inactive). Also, in assay [2], the composite z-score is 0.123.

`CN1C(=O)C2C=CC(C(O)c3cccc4ccccc34)N(NC(=O)OC(C)(C)C)C2C1=O` (stereo not given): the z-score in assay [1] was -0.622 (inactive); in assay [3], 1.15 (inactive); in assay [4], 0.564 (inactive); in [5], 0.0094 (inactive); in assay [6], 0.877 (inactive); in assay [7], -1.22. Besides, the z-score in assay [8] is -0.492 (inactive); in assay [9], -3.85 (inactive); in [10], 0.409; in [11] it was -0.927; in assay [12] it was -0.0679; in assay [13], -0.559. Also, the z-score in assay [14] is -0.248; in assay [15], -1.49; in [16], -2.24; in [17], -0.532 (inactive); in [18], 0.219; in [19], 0.437. In assay [20], the z-score was -0.195 (inactive). In assay [2], this molecule gave a composite z-score of 0.966.

Regarding `O=C1CSC(c2cccc([N+](=O)[O-])c2)N1c1ccccc1` (stereo not given), the z-score in [1] was 0.0188 (inactive); in assay [3] it was 0.0361 (inactive); in assay [4], 0.111 (inactive); in [5] it was 0.708 (inactive); in assay [6], -0.139 (inactive); in assay [7], -0.0619. Further, the z-score in assay [8] is -0.276 (inactive); in assay [9], -0.0621 (inactive); in [10] it was 0.509; in assay [11] it was -0.295; in assay [12] it was -0.23; in assay [13] it was 1.71. Moreover, the z-score in assay [14] was 1.31; in [15], -0.566; in assay [16], 1.04; in [17], 1.05 (inactive); in [18], 0.0369; in [19], -0.779. Further, in [20], the z-score is -0.292 (inactive). This molecule also came in with a composite z-score in assay [2] of 0.0163.

`COc1cccc(C[C@H]2C[C@@H](CO[Si](C(C)C)(C(C)C)C(C)C)N3C(=O)[C@]4(C(C)=O)O[C@]23[C@H]2C(=O)N(C)C(=O)[C@H]24)c1`: the z-score in assay [1] was -1.09 (inactive); in [3], 4.02 (inactive); in assay [4], 0.867 (inactive); in assay [5], -0.382 (inactive); in assay [6], 0.702 (inactive); in assay [7], -0.267. For the same molecule, the z-score in [8] was 0.083 (inactive); in [9] it was 0.451 (inactive); in assay [10] it was 0.146; in [11] it was -2.16; in assay [12] it was -0.206; in assay [13] it was -3.45. In addition, the z-score is -2.93 in [14]; -4.26 in assay [15]; 1.49 in assay [16]; 0.207 (inactive) in [17]; -1.05 in assay [18]; -1.96 in [19]. In addition, the z-score in assay [20] was -1.41 (inactive). The same molecule displayed a composite z-score in [2] of -0.0713.

For the molecule `OCCCC1=CC(c2cccs2)N(Cc2cccc(OC(F)(F)F)c2)CC1` (stereo not given), the z-score in assay [1] was -1.07 (inactive); in assay [3], 7.72 (inactive); in assay [4], 1.33 (inactive); in [5] it was -0.499 (inactive); in [6] it was 1.07 (inactive); in assay [7], -0.105. The z-score in assay [8] was -0.257 (inactive); in assay [9] it was -1.27 (inactive); in assay [10], -1.11; in assay [11], -0.686; in [12], -0.777; in assay [13], -1.13. Moreover, the z-score in [14] is -3.3; in assay [15], -3.79; in assay [16], -1.24; in assay [17] it was -1.13 (inactive); in assay [18] it was -0.733; in [19], 0.478. Further, the z-score in [20] is 0.397 (inactive). The composite z-score in [2] is -0.0109.

For `CCCN1C(=O)[C@@]2(Cc3ccccc3)N=C(c3ccc(OCCCO)cc3)O[C@H]2c2ccccc21`, the z-score in assay [1] was 0.299 (inactive); in [3], 32.7 (active); in assay [4], 33.7 (active); in assay [5], 3.01 (inactive); in assay [6] it was 5.2 (inactive); in assay [7], -0.149. Further, the z-score in assay [8] is -2.69 (inactive); in assay [9] it was -0.584 (inactive); in assay [10], -1.79; in assay [11] it was -1.54; in assay [12] it was 0.778; in assay [13], -1.7. Further, the z-score in [14] is -2.34; in [15] it was -4.32; in assay [16] it was -0.214; in [17], 1.18 (inactive); in assay [18], -1.27; in assay [19], -0.647. Moreover, in assay [20], the z-score is -0.232 (inactive). This molecule returned a composite z-score in [2] of 0.572.

On to `CCOC(=O)C1=CCC(c2cccc(Cl)c2)O1` (stereo not given), for which the z-score in [1] was -0.504 (inactive); in [3], 14.9 (active); in [4], 1.02 (inactive); in assay [5], 0.75 (inactive); in assay [6] it was -0.244 (inactive); in [7], 1.61. Moreover, the z-score is -4.41 (inactive) in assay [8]; -1.37 (inactive) in [9]; -3.51 in assay [10]; -1 in assay [11]; 0.464 in assay [12]; -0.531 in [13]. For the same molecule, the z-score in assay [14] was -0.488; in assay [15] it was -1.15; in assay [16] it was -0.454; in assay [17], -0.627 (inactive); in [18] it was 0.96; in [19] it was -0.472. For the same molecule, the z-score in [20] is 1.16 (inactive). Moreover, the composite z-score in [2] is 0.152.
